HCMV inh = blocks human cytomegalovirus replication; HFF cells, HCMV-luciferase reporter, 72 h; active compounds read low; activity change, negative = inhibition, % at 57.5 µM; 410,000 tested, 4.5% active; AID 1259415; in the data active = activity change below about -60%; inconclusive = no clear call, values can overlap the other calls; inactive = above about -39%
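Cell-based, HFFs, 1000 cells/well, 16 h 37C; cpds in DMSO + HCMV-luc, MOI 1 PFU/cell; 72 h 37C; OneGlo luminescence after 5 min RT; norm. to buffer vs Salinomycin 10uM.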
MARV entry inh = Marburg virus entry inhibition | Marburg virus pseudotyped entry inhibition, cell reporter | Potency, µM (top dose mostly 37.8 µM), for the others: top-dose activity change, negative = inhibition, most hits filed as inhibitors | 300,000 tested, 1.8% active | AID 540276; calls by dose curve; tested in HEK293 cells; also: potency is read from the fitted curve at half-maximal effect
Lassa entry inh = inhibitors of Lassa virus binding or cell entry. Lassa virus pseudotype entry inhibition, cell reporter. Potency, µM (doses to about 37.9 µM), inactives show at the highest dose activity change, negative = inhibition, hits mostly inhibitors. 300,000 tested, 1.2% active; calls by dose curve; tested in HEK293 cells; also: potency is read from the fitted curve at half-maximal effect; nearly all actives have a fitted effect of over 50% in size
HCV inhibitor = HCV inhibition; 340,000 tested, 3.4% active; Potency, µM (titrated, usually from 41.8 µM), for inactives: at the highest dose activity change, negative = inhibition, hits mostly inhibitors; Huh7.5.1 HCVcc-Cre infection, luciferase reporter, 44 h; also: potency is read from the fitted curve at half-maximal effect
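Infectious HCVcc-Cre (~0.5 moi) was added to cells just after compound, with cells seeded 4 h earlier at 1,000 per well. Luciferase activity after 44 h culture reported infection; substrate was incubated 15 min at room temperature before reading.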
FMDV antiviral = antivirals against foot and mouth disease virus. FMDV antiviral cell-based qHTS. Potency, µM (top dose mostly 57.9 µM), for inactives: at the top dose activity change, negative = inhibition, usual class: inhibitors. 410,000 tested, 1.2% active. AID 1159524; calls by dose curve; tested in HEK293T cells; also: read-out not given here; potency is read from the fitted curve at half-maximal effect; nearly all actives have a fitted effect of over 45% in size
FBPA Giardia inh = inhibitors of Giardia lamblia fructose-1,6-bisphosphate aldolase | A8B2U2 | purified Giardia FBPA | Potency, µM (highest dose often 59.6 µM), for inactives: top-dose activity, negative = inhibition, usual class: inhibitors | 290,000 tested, 0.71% active; also: potency is read from the fitted curve at half-maximal effect; nearly all actives have a fitted effect of over 55% in size
Target sequence (A8B2U2 whole entry, looked up): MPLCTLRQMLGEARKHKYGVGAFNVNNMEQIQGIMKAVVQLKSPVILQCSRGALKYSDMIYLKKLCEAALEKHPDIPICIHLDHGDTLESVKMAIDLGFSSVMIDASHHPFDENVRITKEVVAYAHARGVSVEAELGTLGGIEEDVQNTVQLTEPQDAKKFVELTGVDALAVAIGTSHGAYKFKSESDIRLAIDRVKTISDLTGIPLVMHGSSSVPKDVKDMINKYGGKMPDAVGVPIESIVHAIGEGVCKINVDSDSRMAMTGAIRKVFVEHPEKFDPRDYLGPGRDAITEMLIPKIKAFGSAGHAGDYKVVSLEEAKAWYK
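40 nM FBPA preincubated 10 min at RT with compound (up to 57.5 uM final), then substrate plus GAPDH/TPI/NAD/arsenate coupling and diaphorase/resazurin added. Fluorescence read after 20 min at RT, 525/598 nm.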
Active calls of the source: *; ? = inconclusive; nt = not tested or not shown; + = active, no number; ! = not confirmed by another sample; [ ] = another dose, or the depositor's remark. This is a sample that favours compounds with a hit; in the whole collection about 8.3% have one here. Unless noted, calls follow the shape of the dose curve; as a rule, active = well fitted curve in the direction sought with a large enough effect; inconclusive = small, poorly fitted or top-dose-only effect, or another doubt; inactive = no such curve, though single readings can be large; an effect the other way counts as inactive or inconclusive. % is scaled to controls: 0 for no effect and ±100 for the full control effect.

SMILES	HCMV inh	MARV entry inh	Lassa entry inh	HCV inhibitor	FMDV antiviral	FBPA Giardia inh
Cc1c(C)n(Cc2ccccc2)c2ccc(C(=O)OCCCN(C)C)cc12	-63*	10µM*	?	?	-8%	-1%
CC1=C(C#N)C(c2cccnc2)C2=C(N1)c1ccccc1C2=O (centres undefined)	-28	2%	19%	-6%	-14%	-1%
Cc1nn(C)cc1-c1csc(N)n1	48	2%[46.1 µM]	0%	10%	12%	-6%
COc1cc(CNCc2cc3cc(C)ccc3nc2-c2ccc(F)cc2)cc(OC)c1OC	nt	nt	nt	nt	8%	nt
CN(c1ccc(C(=O)N2CCN(Cc3ccccc3)CC2)cc1)S(=O)(=O)c1ccc(Cl)cc1	-63*	?	-11%[46.1 µM]	10µM*	-23%	-8%
CCc1nc(N2CCN(C(=S)NCCCOC)CC2)c2c3c(sc2n1)CCCC3	-64*	nt	nt	?	?	5%
COc1ccc(Nc2cc(C(=O)NCCCN(C)Cc3ccccc3)c3ccccc3n2)cc1OC	-100*	nt	2%[46.1 µM]	nt	-16%	nt
CCN(CC)C(=O)CSc1nc2c(sc(=S)n2-c2ccccc2)c(=O)n1-c1ccc(OC)cc1OC	-69*	nt	nt	?	-5%	0%
CC/C=C\CC[C@H](O)C1=CCCCC1=O	nt	nt	nt	nt	nt	-1%[12.9 µM]
COc1ccc(C(=O)N2CCc3cc(OC)c(OC)cc3C2c2ccc(OC)c(OC)c2)cc1 (centres undefined)	42	?	5µM*	12%	-10%	10%
NC(=S)N/N=C/c1ccccc1OC(=O)c1cc2ccccc2oc1=O	+	nt	nt	-9%	19%	23%
COc1cc(-c2nc(-c3ccccn3)no2)cc(OC)c1OC	107	23%	13%	4µM*	nt	0%
COc1ccc2c(c1)-c1nc(-n3ncc(C(=O)N(C)CC4CCCN(C)C4)c3C)ncc1CC2 (centres undefined)	nt	nt	nt	nt	-17%	nt
COc1ccc(-n2c(C)c(C(C)=O)c3cc(OC(=O)c4ccc(C)cc4)ccc32)cc1	-75*	nt	-24%[46.1 µM]	nt	-18%	nt
COc1ccc(-c2c(C#Cc3ccsc3)c3cc(-c4ccc5c(c4)OCO5)ccc3n2C)cc1	-71*	nt	nt	-11%	-3%	nt
N#Cc1sc2nc(C3CC3)cc(-c3ccccc3)c2c1N	?	-20%	-23%	?	0%	1%
COc1cc2c(cc1OC)CN(C(=O)c1cccc(S(=O)(=O)N3CCc4ccccc43)c1)CC2	?	4µM*	4µM*	?	-34%	nt
CN1CCN(c2nc(-c3cccc([N+](=O)[O-])c3)nc3ccccc23)CC1	-13	?	?	?	-15%	1%
CCN1[C@H](C(=O)OC)[C@@H](CO)[C@@H]2Cn3c(ccc(Br)c3=O)[C@@H]21	20	nt	nt	nt	nt	nt
Cc1cc(=O)oc2cc(NC(=O)c3cc([N+](=O)[O-])ccc3N3CCOCC3)ccc12	?	?	nt	10µM*	-20%	-5%
O=C(Nc1ccc(N2CCOCC2)c(Cl)c1)c1ccc2c(c1)OCCO2	-61*	nt	nt	11µM*	-17%	8%
CCn1nc(C)cc1C(=O)Sc1cccc(Br)c1	-107*	8%[46.1 µM]	-26%	5%	?	-2%
COC(=O)c1ccccc1NC(=O)NCc1ccc2c(c1)CCN2C(=O)c1ccccc1	-23	nt	?	nt	-27%	nt
CCCOc1ccccc1N/C(=N/c1nc(C)cc(C)n1)NC(=O)Nc1ccc(Cl)cc1	-38	0.71µM*	?	?	-27%	-5%
NC(=O)[C@@H]1CCCN1C(=O)C(Cc1cnc[nH]1)NC(=O)C1CCC(=O)N1 (some centres undefined)	nt	nt	nt	nt	nt	-2%
SMILES	HCMV inh	MARV entry inh	Lassa entry inh	HCV inhibitor	FMDV antiviral	FBPA Giardia inh
COc1ccc(-c2cn(-c3ccccc3)c(=S)[nH]2)cc1OC	-22	nt	nt	10µM*	48%	8%
CCc1ccccc1NC(=O)NC1CC2CCC(C1)N2Cc1cccs1 (centres undefined)	-10	-45%	3%	-19%	nt	3%
CN1C(=O)C(C)(C)c2cc(S(=O)(=O)N3CCCC(C(=O)Nc4ccc(Cl)cc4)C3)ccc21 (centres undefined)	?	nt	nt	11µM*	?	-1%
Cn1cnnc1Sc1ccc(CN2CCOc3ccc(C4=Cc5ccccc5C4)cc3C2)o1	nt	nt	nt	nt	30%	nt
Cc1ccccc1OCC(O)Cn1c2ccccc2c2ccccc21 (centres undefined)	18	?	?	7.9µM*	nt	-10%
O=C(Cn1nc(Cc2cccnc2)c2ccccc2c1=O)Nc1cccc(C(F)(F)F)c1	?	-5%[46.1 µM]	-16%[46.1 µM]	nt	-12%	nt
O=C(NN1CCOCC1)c1cc(-c2ccc(Br)cc2)nc2ccccc12	-60*	12%	0%	11%	0%	-4%
COc1ccc(CNS(=O)(=O)c2c(C)[nH]c(C)c2C(=O)N2CCCC2)cc1	-62*	nt	nt	1%	-13%	nt
COc1ccccc1NC(=O)Nc1nc(-c2cccnc2)nc2ccccc12	nt	7.1µM*	nt	nt	-2%	5%
COc1cc2c(cc1NC(=O)CCCCCN1C(=O)CCC1=O)oc1ccccc12	4	4%	6%	3.5µM*	-20%	0%
COc1ccc(-n2nc(C(=O)Nc3cc(C)ccn3)c3c4ccccc4n(C)c3c2=O)cc1Cl	-20	-1%[46.1 µM]	-1%[46.1 µM]	nt	3%	nt
CNC(=O)/C(C#N)=C/c1c(N(Cc2ccccc2)Cc2ccccc2)nc2c(C)cccn2c1=O	-27	?	?	13µM*	?	3%
COc1ccc(-c2cc(C(=O)NCc3ccc(F)cc3)c3c(-c4ccc(F)cc4)[nH]nc3n2)cc1OC	-101*	nt	?	nt	-24%	nt
Cc1ccc(C2=Nc3ccccc3N(CC(=O)Nc3cccc(F)c3)C(=O)C2)cc1C	31	nt	?	nt	29%	nt
Cn1c(=O)c2c(SCc3ccccn3)nc(CC(C)(C)C)nc2n(C)c1=O	28	nt	nt	?	?	17%
CC1(Cc2ccc(F)cc2)C(=O)Nc2c(Cl)cccc21 (centres undefined)	?	nt	nt	nt	-22%	nt
O=C(CC1(CC2=NS(=O)(=O)c3ccccc3N2)CCCC1)NCCc1ccccc1	-68*	nt	nt	?	-2%	3%
CCOc1cccc(/C=N/NC(=O)c2cccnc2)c1O	23	nt	nt	?	52%	-18%
Cc1oc(-c2cccc(Cl)c2)nc1CN1CCC(C(=O)NC(C)c2ccccc2)CC1 (centres undefined)	-12	8%[46.1 µM]	21%[46.1 µM]	nt	35µM*	nt
Cc1ccc2nc(-c3ccc(NC(=S)NCC(C)(C)CN(C)C)cc3)sc2c1	10	nt	nt	2.2µM*	-3%	nt
COc1ccc(-c2c3c(nc4sc(C(=O)Nc5cc(C)on5)c(N)c24)CCC3)cc1	?	-28%	?	?	nt	0%
Nc1nc(=O)n(C2OC(CO)C(O)C2O)cc1F (centres undefined)	-99*	nt	nt	nt	-4%	nt
O=Cc1cnc(N2CCN(Cc3ccccc3)CC2)s1	-64*	12%[46.1 µM]	-15%[46.1 µM]	17%	-13%	-3%

Bioassay records deposited in PubChem BioAssay by National Center for Advancing Translational Sciences (NCATS).
